Experimental findings from ChEMBL document CHEMBL3988442, “University of Dundee, Small-Polar-MMV Screening Library” (2021) are described below.

Structures are written as SMILES.

For test [1], the target named is T1, Aspartate--tRNA(Asp/Asn) ligase (Mycobacterium tuberculosis (strain ATCC 25618 / H37Rv)) (UniProt P9WFW3). Note: in the data most compounds retested in dose-response had high values.
T1 sequence (whole entry): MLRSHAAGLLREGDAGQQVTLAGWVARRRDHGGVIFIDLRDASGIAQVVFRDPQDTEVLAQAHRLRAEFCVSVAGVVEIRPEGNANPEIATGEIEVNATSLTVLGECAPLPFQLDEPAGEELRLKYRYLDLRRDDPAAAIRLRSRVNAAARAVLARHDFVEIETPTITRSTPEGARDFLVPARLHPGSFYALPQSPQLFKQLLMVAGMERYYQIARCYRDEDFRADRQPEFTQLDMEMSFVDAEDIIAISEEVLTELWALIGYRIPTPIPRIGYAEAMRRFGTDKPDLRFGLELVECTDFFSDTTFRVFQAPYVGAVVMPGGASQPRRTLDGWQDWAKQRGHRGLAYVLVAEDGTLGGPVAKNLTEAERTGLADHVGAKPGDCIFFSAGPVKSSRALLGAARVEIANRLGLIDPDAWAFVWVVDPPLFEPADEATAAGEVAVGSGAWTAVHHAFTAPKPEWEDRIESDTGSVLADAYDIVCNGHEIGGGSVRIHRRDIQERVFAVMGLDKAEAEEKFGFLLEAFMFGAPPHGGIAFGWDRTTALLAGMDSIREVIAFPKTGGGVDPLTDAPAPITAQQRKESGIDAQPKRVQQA
Nature of the test: Assay for Asp RNA synthetase-1 from Mycobacterium tuberculosis. The class given is functional. Also on record: scale not given: direction of the effect not stated beside the values. The settings on record: 30 µM.

Test [2] concerns the target Shiga toxin 2 (Escherichia coli O157:H7) (UniProt P09385+P09386). Nature of the test: E. coli 0.157:H7 Shiga Toxin SOP - stx2 screening assay. Also on record: scale not given: direction of the effect not stated beside the values. As to conditions: 30 µM. It counts as functional.

`CSc1ccccc1CN1CCCn2nc(CNC(=O)N(C)C)cc2C1`: the results for the Percent Effect in test [1] and in test [2] were 2.53% and -34.2%, respectively.
As for `CN(Cc1nc(N)c2ccccc2n1)C1CCCN(c2cccnn2)C1` (stereo not given), the values for the Percent Effect in test [1] and in test [2] were -4.22% and -28.7%, respectively.
The corresponding values for `O=C(NCc1ccccc1CN1CCC(O)CC1)Nc1cccnc1` are 1.28% and -12.1%.
The corresponding values for `O=C(c1cn(-c2cc(N3CCSCC3)ncn2)cn1)N1CCSCC1` are -8.02% and 1.44%.
The matching figures for `CCS(=O)(=O)CCNC(=O)c1ccc(-c2ccc(C)cc2)cc1F`: 7.76% and -42.5%.
Regarding `CC(C)CCC(C)NC(=O)c1ccc(OCC(N)=O)cc1` (stereo not given), the Percent Effect is 2.49% in test [1] and -8.96% in test [2].
With `COCc1nc(C(=O)NS(=O)(=O)c2cc(F)ccc2F)cs1`, the Percent Effect in test [1] is -0.5%; in test [2] it was -51.5%.
The corresponding values for `O=C1NC2(CCN(C(=O)c3ccccc3)CC2)CC1c1cccnc1` (stereo not given) are -4.95% and -5.71%.
The corresponding values for `CC(C)(C)C(=O)NCCc1ccn(-c2ccccc2)n1` are -7.82% and -32.2%.
The matching figures for `CO[C@H]1CCN(S(=O)(=O)c2cn(C)cn2)[C@H]1Cc1cnn(C)c1`: 7.16% and 5.54%.
For the compound `O=C(CN1CCc2c(ncn2C2CC2)C1)NC1CC1`, the Percent Effect in test [1] is -0.0146%; in test [2] it was 5.91%.
The corresponding values for `CC(=O)N1CCC(C(=O)NCCN2CCCCC2)CC1` are -0.501% and -3.32%.
The matching figures for `Cc1nc(N2CCN(C(=O)c3ccsc3)CC2)c2cnn(C)c2n1`: 5.51% and 0.569%.
Take `Clc1snnc1CN1CCCC(Cn2cncn2)C1` (stereo not given): the Percent Effect in test [1] is -2.43%; in test [2], -33%.
The matching figures for `Cn1nc2c(cc1=O)CN(Cc1nc(-c3cccs3)no1)CC2`: 1.81% and 3.81%.
The matching figures for `CC(C)N1CCC(N2CCN(C3CCC3)CC2CCO)CC1` (stereo not given): -3.4% and -0.0599%.
As to `CC(CCc1ccccc1)NC(=O)Nc1cnn(CC(N)=O)c1` (stereo not given), the Percent Effect was 2.84% in test [1] and -44.2% in test [2].
The matching figures for `CN(C)c1ccc(NC(=O)NCc2ccccn2)cn1`: 3.94% and -60.4%.
As to `CS(=O)(=O)N1CCC(O)(Cn2c(C3CC3)nc3ccccc3c2=O)CC1`, the Percent Effect in test [1] is 1.5%; in test [2], 11.1%.
The corresponding values for `Cc1cnn(C2CCCN(C(=O)c3sccc3C#N)C2)c1` (stereo not given) are 1.95% and -36.4%.
The matching figures for `NC(=O)C1CN(C(=O)Nc2cc(Cl)cc(Cl)c2)CCO1` (stereo not given): 1.82% and 8.74%.
The matching figures for `Cc1cc(C2CCCN2C(=O)c2cc3c(s2)CCC3)on1` (stereo not given): -0.678% and 5.77%.
For the compound `Cc1cccc(-c2nc(CN3CCCCC3Cn3cncn3)no2)c1` (stereo not given), the Percent Effect in test [1] was -2.9%; in test [2], 15.3%.
The corresponding values for `O=C(c1ccc(OCC2CC2)nc1)N1CCCC(n2cncn2)C1` (stereo not given) are 1.48% and -39.7%.
The matching figures for `Cc1ccc2c(c1)c(CNC(=O)C1CC(=O)N(C3CCCC3)C1)nn2C` (stereo not given): 4.05% and -18%.
For `CCC(=O)N1CCC2(CC1)COc1ccccc1S(=O)(=O)N(C)C2`, the Percent Effect was -1.57% in test [1] and 6.18% in test [2].
With `O=C(NC1COC2(CCN(Cc3ccccn3)CC2)C1)c1ccccn1` (stereo not given), the Percent Effect in test [1] was -7.74%; in test [2], -29.1%.
The corresponding values for `CN(C)C(=O)CCC(=O)NCc1cccnc1-n1cnc2ccccc21` are -3.48% and -4.51%.
The matching figures for `Cc1cnn(CC2CN(Cc3nccn3C)CCO2)c1` (stereo not given): -3.32% and 17.1%.
The matching figures for `CO[C@H]1CCN(c2ncccn2)[C@H]1Cc1ccccc1`: 1.75% and -19.4%.
Consider `Cc1cccc(-c2noc(CN3CCCC(Cn4cncn4)C3)n2)c1` (stereo not given), for which the Percent Effect in test [1] is -2.23%; in test [2] it was -1.3%.
The matching figures for `CN(Cc1ccncc1)C(=O)Nc1cnn(CC2CCCO2)c1` (stereo not given): 2.49% and -5.44%.
The corresponding values for `CC(=O)N(Cc1ncc(C)o1)C1CCN(CCCc2cnn(C)c2)C1` (stereo not given) are 6.13% and -33.8%.
The corresponding values for `COc1ccc(C)cc1CN(C)Cc1nc2c(cnn2C)c(=O)[nH]1` are 1.01% and 46.7%.
As for `Cc1noc(C)c1CNC(=O)N1CCC(C(O)c2ccccc2)CC1` (stereo not given), the Percent Effect in test [1] was -2.1%; in test [2], -19.9%.
For `O=C(NS(=O)(=O)c1cc(Cl)sc1Cl)c1cccc2c1OCCO2`, the Percent Effect in test [1] is 1.84%; in test [2], -6.84%.
The matching figures for `COCC(O)CNC(=O)c1cnc(-c2ccccc2)nc1O` (stereo not given): 2.15% and -7.39%.
With `CCc1nccn1C1CCCN(C(=O)c2ccc(C(=O)NC)nc2)C1` (stereo not given), the figures for the Percent Effect in test [1] and in test [2] were 2.25% and 2.77%, respectively.
The corresponding values for `Cc1nccn1CC1CCCN1S(=O)(=O)Cc1ccon1` (stereo not given) are -2.34% and -23.9%.
The matching figures for `O=C([C@H]1C[C@@H]2CCN(C3CCOCC3)C[C@@H]2O1)N1CCOCC1`: 1.17% and -10.3%.
`CC(NC(=O)c1nc(=O)[nH][nH]1)c1ccc(OCC2CC2)c(F)c1` (stereo not given): the Percent Effect in test [1] is -2.07%; in test [2], 5.49%.
The matching figures for `c1ccc(CN2CCc3nnc(CN4CCCCC4)n3CC2)nc1`: 3.71% and 1.8%.
The matching figures for `CCOC(=O)[C@]12CCCN(Cc3nccs3)C[C@H]1CN(CCN(C)C)C2`: 6.19% and -7.56%.
The matching figures for `CCc1n[nH]c(C2CN(CC(=O)NCCc3ccsc3)CCO2)n1` (stereo not given): -5.2% and -20.2%.
As for `COCCC(=O)N1CCCC2(CCC(=O)N2CCOC)CC1` (stereo not given), the Percent Effect in test [1] is 0.751%; in test [2] it was -11.1%.
The matching figures for `Cc1csc([C@@H]2C[C@@H]3CCN(C(=O)c4cc(C)on4)C[C@H]3O2)n1`: 0.801% and -17.6%.
The matching figures for `CCOc1ncccc1C(=O)N1CCCC1c1c(C)nn(C)c1OC` (stereo not given): -0.602% and -8.49%.
The corresponding values for `CC(C)c1nc(C2CCCN(C(=O)c3ccc4[nH]cnc4c3)C2)no1` (stereo not given) are 2.42% and 0.178%.
For the compound `COc1cc2cc(C(=O)O)n(C)c2cc1OC`, the values for the Percent Effect in test [1] and in test [2] were -0.697% and -0.0542%, respectively.
Turning to `Cc1cnn(CC2CCCN2CC(=O)N(C)Cc2ccc(C)o2)c1` (stereo not given), the results for the Percent Effect in test [1] and in test [2] were 0.457% and -11.2%, respectively.
